What all share (settings): concentration: 1 μM, replicates: in singlicate; n = 1
Experiment [1] has as its system T1, ERK1.
T1 construct: gene MAPK3

For experiment [2], the system named is T2, ERK2.
T2 construct: gene MAPK1

For experiment [3], the system named is T3, ERK3.
T3 construct: gene MAPK6

Experiment [4] concerns T4, ERK4.
T4 construct: gene MAPK4

Experiment [5] deals with T5, ERK5.
T5 construct: gene MAPK7

Experiment [6] has as its system T6, ERK8.
T6 construct: gene MAPK15

Experiment [7] has as its system ERN1.
The test system of experiment [8] is T7, FAK.
T7 construct: gene PTK2

The subject of experiment [9] is FER.
The subject of experiment [10] is FES.
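Also: KINOMEscan kinase panel screen.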

For `COc1ccc(Nc2nccc(NCCNC(=O)c3cc4ccccc4s3)n2)cc1` [GSK1379896], the “%Inh” value in experiment [1], in [2], in experiment [3], in experiment [4], in experiment [5] and in [6] was 0% each time. Moreover, the “%Inh” value in [7] is on record as 0%; in experiment [8] it was 11%; in experiment [9], 12%; in [10], 0%.

Turning to `CN(C)S(=O)(=O)c1cc(-c2ccc3nccc(-c4cccc(S(N)(=O)=O)c4)c3c2)cnc1N` [GSK1669921], the “%Inh” value is listed as 3% in experiment [1]; 0% in experiment [2]; 0% in [3]; 0% in [4]; 0% in experiment [5]; 40% in [6]. The “%Inh” value in [7] stood at 8%; in experiment [8], 0%; in experiment [9], 5%; in [10] it was 14%.

With `O=C(O)C(F)(F)F.O=C(O)C(F)(F)F.O=c1[nH]ccc2nc(N[C@@H]3CCCNC3)nc(Nc3ccc(S(=O)(=O)N4CCOCC4)cc3)c12` [GSK2177277], the “%Inh” value in experiment [1] came to 59%; in [2], 72%; in experiment [3], 100%; in [4], 100%; in [5], 58%; in experiment [6] it was 99.2%. The “%Inh” value in experiment [7] is recorded as 60%; in [8], 86%; in [9], 95.4%; in experiment [10], 68%.

With `Nc1ncc(-c2cccnc2)c2scc(-c3ccc4c(c3)CCN4C(=O)Cc3ccccc3)c12` [GSK683281], the “%Inh” value was 0% in [1]; 11% in [2]; 4% in experiment [3]; 21% in [4]; 0% in experiment [5]; 0% in [6]. Besides, the “%Inh” value is given as 35% in [7], 0% in experiment [8], 33% in experiment [9] and 0% in experiment [10].

`CCn1c(-c2nonc2N)nc2c(C#CC(C)(C)O)ncc(OCCCCN)c21.O=C(O)C(F)(F)F.O=C(O)C(F)(F)F` [GSK507274]: the “%Inh” value turned out to be 0% in [1]; 1% in experiment [2]; 6% in [3]; 8% in experiment [4]; 0% in [5]; 10% in experiment [6]. The “%Inh” value in [7] is recorded as 0%; in experiment [8] it was 0%; in [9], 0%; in experiment [10] it was 9%.

Take `CN1CCN(Cc2cccc(-c3ccc4c(Nc5ccc(Oc6ccccc6)cc5)ccnc4c3)c2)CC1` [GW578342]: the “%Inh” value turned out to be 4% in experiment [1]; 0% in experiment [2]; 0% in experiment [3]; 9% in [4]; 0% in [5]; 0% in experiment [6]. The “%Inh” value was 11% in [7], 0% in [8], 4% in [9] and 4% in experiment [10].

`O=c1[nH]cc(-c2ccc(N3CCOCC3)cc2)c2sc(-c3cn[nH]c3)cc12` [GSK2276055]: the “%Inh” value is 0% in [1]; 0% in experiment [2]; 0% in experiment [3]; 19% in experiment [4]; 0% in experiment [5]; 0% in [6]. Also, the “%Inh” value stood at 11% in experiment [7], 0% in [8], 0% in experiment [9] and 0% in [10].

Consider `Nc1ncnc2c1nc(-c1ccccc1)n2-c1ccccc1` [SKF-97293], for which the “%Inh” value in experiment [1] was determined as 12%; in [2] it was 10%; in experiment [3], 0%; in experiment [4], 0%; in [5] it was 6%; in experiment [6], 13%. Also, the “%Inh” value is reported as 35% in [7], 14% in experiment [8], 8% in experiment [9] and 30% in experiment [10].

As to `CNC(=O)c1ccccc1Nc1nc(Nc2ccc(N3CCOCC3)cc2)ncc1Cl.Cl` [GSK1576028], the “%Inh” value in [1] amounted to 59%; in experiment [2] it was 68%; in experiment [3] it was 92%; in [4] it was 64%; in [5] it was 84%; in experiment [6] it was 99.5%. For the same compound, the “%Inh” value came to 78% in experiment [7], 100% in experiment [8], 97.7% in experiment [9] and 62% in experiment [10].

The values are drawn from article PMC5540273 (PLoS ONE, 2017).
